Tg IFNy HTS: inhibitors of Toxoplasma gondii growth with IFN-gamma. 3.8% of 69,000 active. AID 1259416. activity change, negative = inhibition, % (no concentration beside the values). Toxoplasma gondii growth in IFN-gamma-treated host cells; active compounds read low; in the data active = activity change below about -70%, passing the limit was not always enough;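 note: host cells are HeLa cells infected with Toxoplasma gondii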
The depositor's hits bear a star; i = inactive. Shown is part of a subset that was picked to be rich in hits.

SMILES | Tg IFNy HTS
O=C(O)CCSc1nc2ccccc2s1 | -27
CCOc1cccc(C2c3[nH]c4ccccc4c3CCN2C(=O)c2cccc(F)c2)c1 (centres undefined) | -123*
CCCc1ccc(C2CC(=O)Nc3cc4c(cc32)OCO4)o1 (centres undefined) | -88*
Cc1ccccc1-n1nc(C)c(CN(C)Cc2n[nH]c3c2CCCC3)c1C | -78*
COc1cccc(CCc2nnc(NC(=O)c3ccc4oc(=O)n(C)c4c3)s2)c1 | 6
CC(=O)N1CCC(c2cncc(Cl)n2)CC1 | -4
Cc1cc2c(cc1C(=O)N1CCCC3(CNC(=O)O3)C1)OCCO2 (centres undefined) | -39
CC1=CC(C)(C)N=C(Nc2nc(C)c3cc(C)cc(C)c3n2)N1 | -99*
COc1cc(Cl)c(C)cc1NC(=O)Cn1ncc2c(N3CCN(c4ccccn4)CC3)ncnc21 | 103
CCOc1ccc(C2c3[nH]c4ccccc4c3CCN2C(=O)c2cccc(F)c2)cc1 (centres undefined) | -113*
Cc1cnn(Cc2nc(-c3ccc(NC(=O)c4ccco4)cc3)oc2C)c1 | 56
O=C(Cn1c(=O)ccc2cc(S(=O)(=O)N3CCCC3)ccc21)N1CCN(c2ccc(F)cc2)CC1 | 388
CCN(CC)c1ncnc2c1cnn2CC(=O)NCc1cccc(C(F)(F)F)c1 | 146
N#Cc1c(NC(=O)C2CC(=O)OC23CCCCC3)sc2c1CCCCC2 (centres undefined) | -91*
O=C1c2cccc(O)c2C(=O)c2c(O)cccc21 | 12
O=C(C1CC1)N1CCc2c([nH]c3ccccc23)C1c1ccc(F)cc1 (centres undefined) | 492
CC(=O)N1CCC2(CC1)CCn1c(-c3ccc(C(N)=O)cc3)cnc12 | -54
COc1ccc(CCNc2ncnc3c2cnn3-c2ccccc2)cc1OC | 21
CCOc1ccc2nc(-c3nccn3C(C)Cn3cncn3)ccc2c1 (centres undefined) | -52
Cc1cccc(S(=O)(=O)N2CCC(N3CCCC3)CC2C(=O)O)c1 (centres undefined) | 1
O=c1c(-c2ccc(Br)cc2)c2sc3ccccc3nc-2c2ccccc12 | 16
Cc1nc(N(C)C)nc(N(C)Cc2ccoc2)c1C | -5
CSc1ncc2c(n1)-c1c(SC)sc(C(=O)Nc3ccc(Cl)cc3)c1CC2 | -85*
C[C@@H]1CCCCO[C@@H](CN(C)Cc2ccncc2)[C@H](C)CN([C@H](C)CO)C(=O)c2cc(NS(=O)(=O)c3ccc(Cl)cc3)ccc2O1 | -105*
Cc1oc(-c2ccccc2)nc1Cn1nnc(-c2nc(-c3ccccc3Br)no2)c1C | 9
SMILES | Tg IFNy HTS
CCc1cccc(NS(=O)(=O)c2cc3c4c(c2)CCN4C(=O)CC3)c1 | -81*
COC(=O)Nc1nc2ccc(C(=O)c3ccccc3)cc2[nH]1 | -79*
CCC(c1ccc(F)cc1)n1cc(C(=O)Nc2ccc3c(c2)N(C)C(=O)CO3)nn1 (centres undefined) | -50
Cc1ccc(/C=C/C(=O)N2CCCC(c3nc(CCNC(=O)C4CC4)cs3)C2)cc1 (centres undefined) | -67
O=C(C1CCC1)N1CCc2c([nH]c3ccccc23)C1c1ccc(Cl)cc1 (centres undefined) | -40
CCN1CCCC1CNC(=O)C1CCN(Cc2cc3ccccc3n2Cc2ccc(Cl)cc2)CC1 (centres undefined) | -30
Cc1ccc(-c2cccc(CC3(C(N)=O)CN(C(=O)c4snnc4C)CCO3)c2)cc1 (centres undefined) | -9
Cc1[nH]cnc1-c1nccn1Cc1cc(-c2cccnc2)no1 | -12
O=C(O)C(Cc1ccc(F)cc1)c1ccccc1 (centres undefined) | -10
NC(N)=N/N=C/c1ccc(OS(=O)(=O)c2ccccc2)cc1 | -77*
CN1C[C@@H]2CC[C@H](CC1=O)N2C(=O)CCn1cncn1 | 3
COc1ccccc1-n1c(-c2ccc(Br)cc2)cc2c1CC(C)(C)CC2=O | -92*
COc1ccc(-c2nc(C)c(CCNC(=O)C(=O)Nc3ccccc3C)s2)cc1OC | -76*
O=C(c1ccco1)N1CCCn2c(nc(CN3CCCC3)cc2=O)C1 | 1
COc1cccc(-n2c(=O)c(C(=O)NC3CCCCC3)c(O)c3cccnc32)c1 | -63
Cc1ccc2[nH]c(=O)c(-c3nc(-c4cccc(Br)c4)no3)c(O)c2c1 | -30
Clc1cccc(-c2nnc(-c3nc(NCCC4=CCCCC4)c4ccccc4n3)o2)c1 | -83*
Cc1cccc(-c2nc(C)c(CCNS(=O)(=O)c3ccc(Br)cc3)s2)c1 | i
CN1C(=O)c2cc(NC(=O)c3cccc(F)c3)ccc2OC[C@@H]2O[C@H](CC(=O)NCc3ccccc3Cl)CC[C@H]21 | -22
COC(=O)c1coc(CN2CCCC2c2nc3ccccc3s2)n1 (centres undefined) | 6
COc1ccc(-c2nnc(-c3nc(NCc4cccc(Cl)c4)c4ccccc4n3)o2)cc1 | 363
O=c1[nH]c(=O)c2cc(S(=O)(=O)Nc3ccc(Oc4cccnc4)cc3)ccc2[nH]1 | 34
CCOC(=O)c1ccc2c(c1)N(Cc1nc(-c3cccc(C)c3)oc1C)C(=O)c1ccccc1S2 | -43
O=C(CN1C(=O)CNC1=O)N1CCOC(Cc2ccc(F)cc2)C1 (centres undefined) | 6
Cn1cnc(S(=O)(=O)N2CCCN(C(=O)OC(C)(C)C)CC2)c1 | 3
SMILES | Tg IFNy HTS
CCCN1CC[C@@H]2Oc3ccccc3S(=O)(=O)N(CC(=O)N(C)C)[C@@H]2CC1 | -10
Fc1ccc(C2Oc3ccc(Cl)cc3C3=C2C(c2ccccc2)n2ncnc2N3)cc1 (centres undefined) | -23
CCOCC1CN(C(=O)c2ccncc2F)Cc2nccn2C1 (centres undefined) | -18
O=C(CCc1c[nH]c2ccccc12)N1CCN(c2cc(-c3cccnc3)[nH]n2)CC1 | 104
C[C@@H]1CCCCO[C@H](CN(C)Cc2ccncc2)[C@H](C)CN([C@@H](C)CO)C(=O)c2cc(NS(=O)(=O)c3ccc(Cl)cc3)ccc2O1 | 32
CC(C)NC(=O)N1C[C@@H]2N(c3ncccn3)CCC[C@@]2(C(=O)NCC2CC2)C1 | -3
CS(=O)(=O)N1CCOCC1c1nccc(NCc2ccco2)n1 (centres undefined) | 106
CCCNC(=O)c1cc2c(c3ccccc3n2CC2CC2)n1C | 7
CN(C)CC(=O)N1C[C@H]2CCC[C@]2(COCc2ccncc2)C1 | 2
Cn1cc(C(=O)NCc2cc(-c3ccccc3Cl)no2)ccc1=O | 8
CS(=O)(=O)N1C[C@@H](OCCCn2cccn2)[C@@H]2OCCC[C@@H]21 | -3
COCC#Cc1ccc2c(c1)O[C@@H](CN(C)C(=O)C1CCOCC1)[C@H](C)CN([C@@H](C)CO)S2(=O)=O | -12
CNc1nc(C2CCN(C(=O)c3c(C(C)C)noc3C)CC2)nc2c1CN(C(C)=O)CC2 | 15
CCOc1ccc(-c2nc3c(s2)CN(C(=O)Nc2cc(C)ccc2C)CC3)cc1 | -112*
CN1C(=O)c2cc(NC(=O)c3ccc4c(c3)OCO4)ccc2OC[C@H]2O[C@H](CC(=O)O)CC[C@@H]21 | -11
CC(C)Cc1cc(CNc2nc(-c3cccnc3)nc3c2CCNC3)no1 | -36
CC1=C(C(=O)NCc2ccc(OC(C)C)cc2)C2(CCN(S(C)(=O)=O)CC2)OC1=O | 37
Cc1occc1C(=O)N1CCC2(CC(Nc3cccc(C#N)n3)CO2)C1 (centres undefined) | -98*
Cc1ccc(-c2csc(-c3cccn3CC(=O)N3CCC(C)CC3)n2)cc1 | -39
COC1CCCC(C(=O)N2CCC3(CC2)C(=O)Nc2ccc(-c4cccc(F)c4)cc23)C1 (centres undefined) | 11
C#C[C@]1(O)CCC2C3CCC4=C(CCC(=O)C4)C3CC[C@@]21C (some centres undefined) | -80*
Cc1cccc(-c2nc(C)c(CCNC(=O)C(=O)Nc3ccc([N+](=O)[O-])cc3)s2)c1 | 39
Cc1cnc(-n2cnnc2)c(-c2ccc(S(C)(=O)=O)cc2)c1 | 2
C(=C/c1nccc2c1[nH]c1ccccc12)/c1ccc2c(c1)OCO2 | 133

High-throughput results deposited in PubChem BioAssay by Broad Institute.
